In PubChem BioAssay AID1851 (National Center for Advancing Translational Sciences (NCATS), 2009):
Hit rate of the full screen: of about 16,000 compounds, about 4,000 (25%) were called active. Another 26% or so got no clear call; they are omitted. Only a sample is shown. Unmarked numbers belong to inactive results. Calls follow the shape of the dose curve; as a rule, active = well fitted curve in the direction sought with a large enough effect; inconclusive = small, poorly fitted or top-dose-only effect, or effect the other way; inactive = no such curve, though single readings can be large or run the other way.

Molecular target: Cytochrome P450 2C9 (Homo sapiens) (UniProt P11712)
Assay: Cytochrome panel assay with activity outcomes
Conditions: recombinant CYP, pro-luciferin dealkylation, luminescence, p450-cyp2c9; series mostly up to 57.1 µM
% is scaled to controls: 0 for no effect and ±100 for the full control effect.

Sequence of Cytochrome P450 2C9 (Homo sapiens) (P11712 whole entry, looked up): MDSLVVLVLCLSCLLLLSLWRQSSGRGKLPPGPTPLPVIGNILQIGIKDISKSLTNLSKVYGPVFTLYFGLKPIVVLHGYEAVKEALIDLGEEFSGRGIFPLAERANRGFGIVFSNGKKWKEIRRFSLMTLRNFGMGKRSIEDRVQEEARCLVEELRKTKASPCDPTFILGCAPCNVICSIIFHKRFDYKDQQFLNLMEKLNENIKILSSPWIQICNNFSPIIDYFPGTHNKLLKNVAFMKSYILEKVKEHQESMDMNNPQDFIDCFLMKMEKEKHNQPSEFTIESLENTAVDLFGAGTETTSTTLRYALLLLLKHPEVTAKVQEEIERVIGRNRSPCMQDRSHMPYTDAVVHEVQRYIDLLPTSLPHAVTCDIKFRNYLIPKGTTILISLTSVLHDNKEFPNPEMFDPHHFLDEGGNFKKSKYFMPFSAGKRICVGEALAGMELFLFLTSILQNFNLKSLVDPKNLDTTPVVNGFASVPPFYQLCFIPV

For CC(=O)OCC(=O)[C@@]1(O)CC[C@@H]2[C@H]3CCC4=CC(=O)C=C[C@]4(C)[C@]3(F)[C@@H](O)C[C@@]21C, which AC50 is on record?
Its AC50 is “inactive”.

With O=C(O)CCCCCCCC(=O)O as the compound, how does the AC50 read?
The AC50 was “inactive”.

COCCCNC(=O)C1CCC(=O)N1Cc1ccccc1Cl (stereo unspecified) was tested. Which AC50 did it give?
Its AC50 is 5.62 µM (active).

C=C[C@@]1(C)CC(=O)[C@@]2(O)[C@@]3(C)[C@@H](O)CCC(C)(C)[C@@H]3[C@H](OC(=O)CCN(C)C)[C@H](OC(C)=O)[C@@]2(C)O1 was tested. Which AC50 did it give?
The AC50 was 0.126 µM (active).

For CS(=O)(=O)N1CCC[C@@]2(CCN(C(=O)Nc3cccc(F)c3)C2)C1, which AC50 is on record?
The AC50 was “inactive”.

Which AC50 does the source give for C[C@@H](O)[C@H]1C(=O)N2C(C(=O)O)=C(S[C@@H]3CN[C@H](C(=O)N(C)C)C3)[C@H](C)[C@H]12 here?
Its AC50 is “inactive”.

COc1cccc(-c2cncnc2NCc2cccs2)c1 was tested. Which AC50 did it give?
The AC50 was 0.398 µM (active).

Which AC50 does the source give for COc1cc(NC(=O)Cc2c(C(=O)O)[nH]c3ccccc23)cc(OC)c1OC here?
The AC50 was 12.6 µM (active).

With O=c1c(-c2ccc(F)cc2)nc2cnc(N3CCNCC3)nc2n1Cc1cccs1 as the compound, how does the AC50 read?
Its AC50 is 15.8 µM (active).

For CC(C)NC[C@H](O)c1ccc2ccccc2c1, which AC50 is on record?
The AC50 was “inactive”.

For CN(C)c1ccc(-c2nccc(NCc3cccs3)n2)cc1, which activity, negative = inhibition is on record?
The activity, negative = inhibition was -21.1% [at 2.29 µM].

COc1ccc(C(F)(F)F)cc1N/C=C\c1nnnn1-c1ccccc1 was tested. Which AC50 did it give?
The AC50 was 4.47 µM (active).

With Cc1cc(CNC(=O)[C@@H]2C[C@H]2[C@@H](NP(=O)(c2ccccc2)c2ccccc2)c2ccccc2)nn1C as the compound, how does the AC50 read?
The AC50 was “inactive”.

How did the AC50 turn out when Cc1noc(C)c1C(=O)N1CCC2(CCCN(Cc3ccccc3)C2)CC1 was run?
Its AC50 is “inactive”.

For CCC(C)OC(=O)C1=C(C)NC(=O)CC1c1ccccc1OC (stereo unspecified), which AC50 is on record?
Its AC50 is 7.08 µM (active).

For FC(F)Sc1ccc(N=C2NN=C(c3ccc4c(c3)OCCO4)CS2)cc1, which AC50 is on record?
Its AC50 is 22.4 µM (active).

How did the AC50 turn out when O=C1NCCc2c1[nH]c1ccccc21 was run?
The AC50 was “inactive”.

For C/C(=C\C(=O)c1ccc(Cl)cc1)NCc1ccc2c(c1)OCO2, which AC50 is on record?
Its AC50 is 7.94 µM (active).

For Cc1ccc([C@@H](O)c2cnc(C)n2Cc2ccccc2)cc1, which activity, negative = inhibition is on record?
The activity, negative = inhibition was -18.2% [at 11.4 µM].

COc1ccc2ccccc2c1/C=C\C(=O)c1ccccc1 was tested. Which AC50 did it give?
Its AC50 is 1.26 µM (active).

For O=C(O)/C=C\C(=O)N1Cc2cc3ccccc3nc2C1, which activity, negative = inhibition is on record?
The activity, negative = inhibition was 10.3% [at 11.4 µM].

Which AC50 does the source give for COc1ccc(Nc2nnc(-c3ccc(N4CCOCC4)c([N+](=O)[O-])c3)c3ccccc23)cc1 here?
Its AC50 is 3.16 µM (active).

How did the activity, negative = inhibition turn out when CN(C)C(=O)c1ccc(-c2ccc3ncnc(N4CCNCC4)c3c2)cc1 was run?
The activity, negative = inhibition was 6.81% [at 2.29 µM].

Which activity, negative = inhibition does the source give for COCCNc1ncnc2ccc(-c3cccc(NS(C)(=O)=O)c3)cc12 here?
The activity, negative = inhibition was 16.7% [at 2.29 µM].

CO[C@@]12C[C@@H](COC(=O)c3cncc(Br)c3)CN(C)[C@H]1Cc1cn(C)c3cccc2c13 was tested. Which AC50 did it give?
Its AC50 is “inactive”.

For CCCN1C[C@H](CSC)C[C@H]2c3cccc4[nH]cc(c34)C[C@@H]21, which AC50 is on record?
The AC50 was “inactive”.
